The values that follow come from PubChem BioAssay.

Where “and” joins values, the source holds several entries; their conditions need not be identical. Identical values can stand only once. Calls of active or inactive are those of the source.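 Rule for the calls, unless noted: active = compounds whose cell count with miR-34 switched on is under 0.7 times the count with it off; inactive = the rest.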

Assay [1] in a line: P. berghei load reduction in hepatocytes – cell-based, HepG2, luciferase luminescence, HepG2 viability, primary screen (AID 624349; in the data active = parasite load remaining mostly below about 12%, no sharp cut-off; inactive = mostly above about 10%;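 note: 100% = mean of DMSO negative control wells on the same plate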). The following applies: P. berghei liver stage in HepG2, luciferase luminescence, concentration not given here; parasite load remaining: stronger effect = lower value; viability: measured here: HepG2 viability without parasites.
Assay [2] is described as follows: viability loss with induced miR-34 in A549 – imaging, A549 dox-inducible miR-34, nuclei and caspase counts, primary screen (AID 1347080). The following applies: A549 miR-34 inducible, Hoechst nuclei count, 48 h.
The nature of assay [3]: MELAS cybrid and Rieske KO viability enhancers – cell-based, MELAS cybrids, Rieske KO mouse fibroblasts, CellTiter-Glo, primary screen (AID 1508586;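 active = mean z-score across replicates of 1.96 or higher in either the MELAS or the Rieske mutant cell line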;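 note: z relative to plate mean and SD of compound and empty wells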). The note with it: low glucose.
A short description of assay [4]: compounds altering viability of human ES cells (AID 493140; call rule not given here;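 note: cells exposed to compounds for four days before counting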). The following applies: human embryonic stem cell survival screen; stronger effect = higher value.
Where [5] appears, read: stronger effect = lower value, cell number ratio, induced over uninduced.
[6] abbreviates: measured here: relative caspase fold change +Dox/-Dox.
Setting [7] is: measured here: total cells with miR-34 induction, stronger effect = lower value.
The mark [8] stands for this setting: measured here: total cells without miR-34 induction.
The mark [9] stands for this setting: MELAS cybrid survival, CellTiter-Glo 48 h, stronger effect = higher value.
[10] abbreviates: Rieske KO mouse fibroblast survival, CellTiter-Glo 72 h.

Regarding `CC(=O)N[C@@H](CC(=O)N[C@H](CCC(=O)O)C(=O)O)C(=O)O`, in assay [1], the parasite load remaining was 91.6% (inactive). In addition, in assay [1], the viability was found to be 69.1%. The values for the fold change in assay [2] (setting [5]) and in assay [2] (setting [6]) were 0.929 (inactive) and 1.02, respectively. The values for the cell count in assay [2] (setting [7]) and in assay [2] (setting [8]) were 9500 and 10200, respectively. Also, the z-score was 0.603 (inactive) in assay [3] (setting [9]) and 0.146 in assay [3] (setting [10]).

For `CO[C@@H]1[C@@H](O[C@@H]2O[C@H](C)[C@@H](O[C@H]3C[C@@](C)(OC(=O)CC(C)C)[C@@H](O)[C@H](C)O3)[C@H](N(C)C)[C@H]2O)[C@@H](CC=O)C[C@@H](C)[C@@H](O)/C=C/C=C/C[C@@H](C)OC(=O)C[C@H]1OC(C)=O`, the parasite load remaining in assay [1] was 40.7% (inactive). In addition, the viability in assay [1] amounted to 45.1%. For the same compound, the fold change in assay [2] (setting [5]) was 0.924 (inactive); in assay [2] (setting [6]), 0.331. In addition, the cell count in assay [2] (setting [7]) worked out at 7880; in assay [2] (setting [8]) it was 8530. Also, the z-score in assay [3] (setting [9]) was -0.757 (inactive); in assay [3] (setting [10]), -0.227.

`C[C@@H]1C[C@H]2[C@@H]3C[C@H](F)C4=CC(=O)C=C[C@]4(C)[C@@]3(Cl)[C@@H](O)C[C@]2(C)[C@H]1C(=O)COC(=O)C(C)(C)C`: in assay [4], the survival is 4.25 (inactive). The parasite load remaining in assay [1] is 85.6% (inactive). For the same compound, in assay [1], the viability was 86.4%. Further, the fold change in assay [2] (setting [5]) was 0.917 (inactive); in assay [2] (setting [6]), 0.704. Further, the cell count in assay [2] (setting [7]) was determined as 6960; in assay [2] (setting [8]) it was 7580. In addition, the z-score in assay [3] (setting [9]) is -0.991 (inactive); in assay [3] (setting [10]), -0.15.

Turning to `CC(C)(C)C(=O)OCOC(=O)[C@@H]1N2C(=O)[C@@H](N=CN3CCCCCC3)[C@H]2SC1(C)C`, the survival in assay [4] was 17.2 (inactive). The parasite load remaining in assay [1] is 86.3% (inactive). The viability in assay [1] was determined as 108%. Besides, the fold change was 0.956 (inactive) in assay [2] (setting [5]) and 0.721 in assay [2] (setting [6]). For the same compound, the cell count in assay [2] (setting [7]) came to 9610; in assay [2] (setting [8]) it was 10100. For the same compound, the z-score in assay [3] (setting [9]) was 0.579 (inactive); in assay [3] (setting [10]), -0.414.

With `Cc1onc(-c2c(F)cccc2Cl)c1C(=O)N[C@@H]1C(=O)N2C(C(=O)O)C(C)(C)S[C@H]12` (some centres not stated), the survival in assay [4] is 15.2 (inactive). Besides, the parasite load remaining in assay [1] is 131% (inactive). The viability in assay [1] was 74.7%. Also, the fold change in assay [2] (setting [5]) is 0.98 (inactive); in assay [2] (setting [6]) it was 0.516. The cell count in assay [2] (setting [7]) came out at 9050; in assay [2] (setting [8]), 9240. Also, the z-score is 0.325 (inactive) in assay [3] (setting [9]) and 0.193 in assay [3] (setting [10]).

Turning to `CN(C)C/C=C(\c1ccc(Br)cc1)c1cccnc1`, the parasite load remaining in assay [1] is 45.2% (inactive). Also, in assay [1], the viability came to 47.6%. The fold change in assay [2] (setting [5]) was 0.924 (inactive); in assay [2] (setting [6]) it was 0.86. Moreover, the cell count in assay [2] (setting [7]) is 8480; in assay [2] (setting [8]) it was 9180. Also, the z-score in assay [3] (setting [9]) is 0.27 (inactive); in assay [3] (setting [10]), 0.193.

`C=CC1=C(C(=O)O)N2C(=O)[C@@H](NC(=O)/C(=N\OCC(=O)O)c3csc(N)n3)[C@H]2SC1`: the parasite load remaining in assay [1] is 141% (inactive). Also, the viability in assay [1] turned out to be 105%. Further, the fold change in assay [2] (setting [5]) was 0.851 (inactive); in assay [2] (setting [6]) it was 1.38. For the same compound, the cell count in assay [2] (setting [7]) is 8960; in assay [2] (setting [8]), 10500. Moreover, the z-score is 0.308 (inactive) in assay [3] (setting [9]) and 0.0804 in assay [3] (setting [10]).

`O=C(O)C=Cc1ccc(O)c(O)c1`: in assay [4], the survival is 7.75 (inactive). Moreover, in assay [1], the parasite load remaining is 59.8% (inactive). Moreover, in assay [1], the viability is 95.6%. Also, the fold change in assay [2] (setting [5]) is 0.886 (inactive) and 0.85 (inactive); in assay [2] (setting [6]) it was 1.16 and 0.929. Further, the cell count is 9150 and 8100 in assay [2] (setting [7]); 10300 and 9530 in assay [2] (setting [8]). Moreover, the results for the z-score in assay [3] (setting [9]) and in assay [3] (setting [10]) were -0.35 (inactive) and 0.227, respectively.

For `CCC(=O)[C@@]1(C)[C@H](C)C[C@H]2[C@@H]3CCC4=CC(=O)C=C[C@]4(C)[C@H]3[C@@H](O)C[C@@]21C`, in assay [4], the survival was 5.08 (inactive). For the same compound, the parasite load remaining in assay [1] was 104% (inactive). In assay [1], the viability came out at 73.1%. The results for the fold change in assay [2] (setting [5]) and in assay [2] (setting [6]) were 0.901 (inactive) and 0.845, respectively. Moreover, the cell count in assay [2] (setting [7]) is 7190; in assay [2] (setting [8]) it was 7980. In addition, the values for the z-score in assay [3] (setting [9]) and in assay [3] (setting [10]) were -0.53 (inactive) and 0.51, respectively.

One may read the viability as a read-out of living cells in per cent, often relative to untreated cells.
